# Test results reported in PubChem BioAssay AID1508600 (Functional Genomics Laboratory (NCATS/FGL), 2020).
# In all, about 53,000 sequences went through this assay and about 3,700 (7%) were called active. The sample as a whole holds a higher share of actives than the screen did. A number with no mark means an inactive call.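 How the source made its calls: active means gene knockdowns whose robust z-score for IL-1 alpha signal is at least 2 or at most -2, so actives lie on both sides; inactive means the rest.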
# Experiment: Components of the Cytosolic LPS Sensing Pathway: Gene Identification via Genome-wide siRNA Screen;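 further: robust z of the log signal after scaling to non-targeting control siRNA wells of the plate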
# Conditions: RAW264.7 macrophages, IL-1a HTRF, actives lie on both sides, screened at 100 nM (by protocol), cells primed 5 h with Pam3CSK4 first
# In short: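 IL-1a HTRF of supernatants after 24 hour LipidA transfection of Pam3CSK4-primed (5 hours) RAW264.7 cells, 48h post-siRNA transfection (100 nM). Scores: percent of plate negative-control median, then log-based robust z-score.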
row,Sequence,z-score
1,CCUUAUUGAGACGAAUACGTT against Fastkd1,-0.958
2,CCUGUCAUCACACUCGAGGTT against Coro6,-0.00248
3,GGAGAAGACCAUAAAGAAGTT against Flywch1,-0.554
4,CCUAGAAAGAGGACUCAGATT against Abhd12,-0.293
5,GGGCUCCACAUGUUUGCAUTT against Ehmt1,0.392
6,GGAUGAGUAUGAGAGGAAUTT against Dcp1a,2.51 (active)
7,GGACGAACAGUAUUAUACUTT against Lhx5,2.11 (active)
8,GGUGGUGAAUAUGAUGAUATT against Tsr1,-0.712
9,GGAACCAUGGACCUUAAUUTT against Rbm4,0.291
10,GCCACAUUCUUCUCAACCUTT against Tas2r106,-2.14 (active)
11,GCCAUGAUGACUAACCUUATT against Dbpht2,-1.27
12,GGCUGAACAAGAGAAACCATT against Ppdpf,-2.49 (active)
13,GCAGUACAUAGGACAAUACTT against Ccdc97,0.0835
14,GGCAAACUUAUCUUCUUCUTT against Ahsa1,-1.89
15,GCUACACCCGCAUGACAAATT against Trit1,2.43 (active)
16,GGUCUUCGAAACACAGCUGTT against Exoc3l2,-0.402
17,GGUGUGUUUUAUGUGUCCCTT against Ctif,2.62 (active)
18,CCACCACAGCUGAAGUCAGTT against Fen1,-1.08
19,GGUAUUUUUUUCUCAGCCATT against Dhdh,-0.937
20,GGUCUCAGCAAUCUGUUCCTT against 1700029I15Rik,-2.15 (active)
21,CCAGUUUCAGAUCAGAUUATT against Zfp747,0.729
22,CCUUUAAAGUAAGCAUGUGTT against Slc27a4,0.112

row,Sequence,z-score
1,GGGAGUAUUACCUCCUUCATT against Igbp1b,0.00303
2,GGUUCGCCCUUGGAAAUGGTT against Dmap1,-0.258
3,GCUUGCUAGAGUGAUCUCGTT against Adsl,-0.331
4,GGACUGUUUACUCAGCUCATT against Slc25a33,-2.02 (active)
5,GGGUGUCAACCCUUUAGAUTT against C130026I21Rik,0.685
6,GGGACACUACCCUGAUGAUTT against Vmn1r205,-2.05 (active)
7,GGAUCAGAUCUUGUGUGACTT against Trim16,-0.602
8,GGCACUUUGUGGCAAAUCUTT against Pcdhb1,0.742
9,CCUAUUGUAGCAAGUUACATT against H3c7,1.15
10,GGAGAAGAAAAAGAUUAUCTT against Atp6v1d,1.07
11,GGAAGAUGUCUCCUAUGAGTT against Hebp1,-2.42 (active)
12,GGACUUGAAAGACGAGAUATT against Cyp19a1,0.31
13,GGAAUAUCUGAUAUCAGUATT against Mdga2,0.0727
14,GGAAUAUCCAGUAUUGAUUTT against Cd180,-0.396
15,GCUUUACUCCCUAAAUUCATT against Dmrt3,0.755
16,GGAACAUAUGCAGAAUUUATT against Adgrb3,0.509
17,GGAUGAUAUCUCAGUCAUGTT against Sult2a8,0.462
18,GCGAUCCUCUCUACUUAACTT against Eno4,-1.49
19,CCAUAAUUCAGCUAGACCUTT against Axin1,0.201
20,GCUAAUCGAAGUUGAAAUUTT against Soga3,-0.316
21,GGAAAGUUCUAAUGUUCAUTT against Sumo1,1.55
22,GGAUUUCUGUGGAGAUGGGTT against Cchcr1,0.444

row,Sequence,z-score
1,CCCUUAAGUCUUUUUCCUATT against Celf2,-1.09
2,GGAUUUCCUUGGUUCUUUUTT against Mylip,0.145
3,CCUUCCUGUCCAUGUACCUTT against Olfr412,0.879
4,CCUGAACACAAGUGCUGGUTT against Clec4a4,-1.8
5,CCAAAUGCUUAUCUCUACATT against Dock6,0.00388
6,CCUAUCGAGUGAAAGUAAATT against Abcg2,-0.304
7,CGUUUUUCUCUAACUUACATT against Ldlrad3,2.6 (active)
8,GGACGUAGAAGUUUGGGAGTT against Nupl2,1.39
9,CCAAAAGUCACGUUUCUCATT against Per2,-2.09 (active)
10,CCAAAGUCUGUUAAUGGGUTT against 4921517D22Rik,0.401
11,GGUCCCAUUCAGUGUGUGUTT against Cdk10,2.98 (active)
12,GGCACAGAUGUUUUGAGAATT against Surf4,-0.954
13,GGUUCAACAAAACAGGCUUTT against Serpina1f,-1.01
14,GCAUAGAAACCAUGCACAUTT against Acot2,3.28 (active)
15,CCAGUACCCGUCUGAAAAGTT against Olfr215,-0.457
16,AAAAAACAGCACCCUGAUGTT against Olfr204,1.1
17,GGUAGAAGAAUGCAUAAUGTT against Sema3e,0.82
18,GGAGGUAAAUGAAAAAUCUTT against Nop56,0.611
19,GGUUGUUGGUCUUCUGUGATT against Nme3,-1.27
20,GUCCUUCUCAUCAUGGGACTT against Sec61g,-0.248
21,GGAACACCAUCAUCAGUCATT against Ephb2,-0.448
22,GGUUCCCUUUUUCAUCUAATT against 4632433K11Rik,3.08 (active)

row,Sequence,z-score
1,CGGAACAUGGAGUUUAAGCTT against Slfnl1,2.3 (active)
2,GGCAUAGUGAAUUUAGUCUTT against Iqub,0.526
3,CGAAGGGAAGCAAAAUACATT against Bend5,2.11 (active)
4,CCCUUAAAGGGUAGCAUUUTT against Ncan,0.837
5,GGAUAUCCAAGUAAGGUGUTT against Mrpl9,-0.504
6,CCUCAUCGAUGCACUACCCTT against Lrfn4,-0.338
7,GCUCCUCACUUAUUGCCCATT against Zfp354b,-0.0805
8,GCUUUGCAAUUCACAGGGATT against Scgb1b27,-1.76
9,GGAUAUUGUCUUUGUAGAATT against Kap,-0.565
10,GGACCUGAAGGCUGAAAUUTT against Ing4,3.08 (active)
11,GGUGGAUGGAUCACUGAGUTT against B230325K18Rik,-0.347
12,GGCAGCUUUGGAACAACUATT against Zc3h14,-0.477
13,GGCUUCUAUUGCCAUAAUGTT against Olfr380,0.568
14,CGUGGAGAGAUCAAUCCCGTT against Adad1,-2.01 (active)
15,CCUCAUCCAACAUACCUAUTT against Olfr665,-0.665
16,GGAGAUCUCACCGACAUUGTT against Cpt1c,-1.22
17,GUACUAGCUAAUUGGGCCATT against Speer4b,0.651
18,CCAAAUGACUAGCACCAGUTT against Arl5c,-2.22 (active)
19,GGUUGGGCUGCCAAGUUUGTT against Fdx1,1.96
20,GGUGGAUAGAGCAAUUGAATT against Jph1,1.5
21,GGAAGACAUUCACGAUUGUTT against Deptor,-0.0976
22,GGAAUAUUACCAGUCGGAATT against Marveld3,0.469

row,Sequence,z-score
1,GGGCUCAUUGCUAAAACACTT against Sgcg,-0.221
2,GGUCUUCAGCACCUUUGAATT against Ccl2,-0.903
3,GGAAAAAGAGGCCUCAAAGTT against Nek5,1.46
4,CCCUCAUGUUUCAUUUGUGTT against Glrx3,-0.454
5,GGCCUUCCUUGACCAAUCUTT against Ren1,-2.11 (active)
6,GGAAUUCAUGAAGUAUAACTT against Myo5c,0.941
7,GGAAGAUAUGAAGGGCUCATT against Mb,-2.18 (active)
8,CCAUACUACGGAUGUUUGATT against Calb2,0.677
9,GGAAAACUAACCAAAAUAGTT against F3,1.45
10,GGCGAAAUGAACACAAAGCTT against Edf1,0.983
11,GGUCAGGUUGCCAAGAAGGTT against Sbds,1.59
12,CCCAUCUCACUAUUUAAUATT against Lrrc3b,-1.23
13,GGAUCAUGGAUAUACCACCTT against Smarcb1,-1.72
14,GGAUGAAGAAACAAGAAAGTT against Tmc1,-2.46 (active)
15,CGCAGAGGUUUUACUUUAATT against Mycbpap,1.52
16,GGAUGCCUUCUAUACACUATT against Hras,-1.33
17,GGAUUGUGGGUUUAUAUAATT against Olfr835,0.274
18,GGCCACCUUCUUUGAGGUATT against Snai1,1.11
19,GGUCACCCUCAAGUACCCUTT against Thop1,-0.188
20,GGGACUUCCUUAUUGGAACTT against A830019P07Rik,1.23
